In PubChem BioAssay (NCATS):
Inconclusive results are not listed. The source made the active and inactive calls. The call rests on the fitted dose curve; in most records, active means well fitted cell-killing curve with a large enough effect; inconclusive means small, poorly fitted or top-dose-only effect, or effect the other way; inactive means no such curve, though single readings can be large or run the other way.

experiment: Quantitative High-Throughput drug screen in 47 multiple myeloma cell lines against the NCATS MIPE library collection: OCIMY5_PLB cell viability assay (AID 1918988); settings: OCI-MY5 myeloma viability, ATP luminescence, 48 h; series mostly up to 45.8 µM; further: nearly all actives have a fitted effect of over 65% in size
How it was run: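 Plated at 500 cells per well, myeloma lines received MIPE 4.0 compounds by pin tool. Following 48 h culture at 37 °C, CellTiter-Glo luminescence gave viability relative to DMSO and media-only controls.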
Potency means the concentration at half of the fitted maximal effect.

| Compound | Potency |
| --- | --- |
| CCc1ccc(C(=O)Nc2cc(CN3CCN(C)CC3)cc(C(F)(F)F)c2)cc1C#Cc1cnc2ccnn2c1 | 1870 nM (active) |
| C=CC[C@@H]1C=C(C)C[C@H](C)C[C@H](OC)[C@H]2O[C@@](O)(C(=O)C(=O)N3CCCC[C@H]3C(=O)O[C@H](C(C)=C[C@@H]3CC[C@H](O)[C@H](OC)C3)[C@@H](C)[C@@H](O)CC1=O)[C@@H](C)C[C@@H]2OC | 662 nM (active) |
| CO[C@@H]1[C@@H](O)[C@H](O)[C@@H](n2c3c(Cl)cccc3c3c4c(c5c6cccc(Cl)c6[nH]c5c32)C(=O)NC4=O)O[C@@H]1CO | 2090 nM (active) |
| C[C@H](NC(=O)C(C#N)=Cc1cccc(Br)n1)c1ccccc1 | 2640 nM (active) |
| Cn1cnc(=N)c2[nH]cnc21 | 132 nM (active) |
| CC(C)N1[N]C(=C2C=c3cc(O)ccc3=N2)c2c(N)ncnc21 | 1180 nM (active) |
| COc1cccc2c1C(=O)c1c(O)c3c(c(O)c1C2=O)C[C@@](O)(C(=O)CO)C[C@@H]3O[C@H]1C[C@H](N)[C@@H](O)[C@H](C)O1 | 526 nM (active) |
| COc1cc(C=CC(=O)CC(=O)C=Cc2ccc(O)c(OC)c2)ccc1O | 12100 nM (active) |
| CCC[C@H]1C[C@H](C(=O)N[C@@H]([C@@H]2O[C@@H](SC)[C@@H](O)[C@@H](O)[C@@H]2O)[C@H](C)Cl)N(C)C1 | inactive |
| C=CC(=O)Nc1ccc2ncnc(Nc3ccc(OCc4cccc(F)c4)c(Cl)c3)c2c1 | 52.6 nM (active) |
| Cn1cc(C2=C(c3c4n(c5ccccc35)CCC(CN)C4)C(=O)NC2=O)c2ccccc21 (stereo unspecified) | 8330 nM (active) |
